High-throughput results as filed in PubChem.
Most compounds without a hit are left out; they make up all but 11% or so of the library.
HCV inh: HCV inhibition. AID 651820. Potency, µM (series often up to 41.8 µM), for the others: at the top dose activity change, negative = inhibition, hits mostly inhibitors. Huh7.5.1 HCVcc-Cre infection, luciferase reporter, 44 h. hit rate 3.4% among 340,000
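Infectious HCVcc-Cre (~0.5 moi) was added to cells just after compound, with cells seeded 4 h earlier at 1,000 per well. Luciferase activity after 44 h culture reported infection; substrate was incubated 15 min at room temperature before reading.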
AmpC no deterg: inhibitors of E. coli AmpC beta-lactamase without detergent. hit rate 0.52% among 330,000. AmpC nitrocefin hydrolysis, absorbance 480 nm, 0.0001% Triton. AID 485341. Potency, µM (series often up to 57.1 µM), for inactives: at the highest dose activity change, negative = inhibition, hits mostly inhibitors. P00811;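 also: plate controls were no compound for no effect and no enzyme for full effect; nearly all actives have a fitted effect of over 20% in size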
Target sequence (P00811 whole entry, looked up): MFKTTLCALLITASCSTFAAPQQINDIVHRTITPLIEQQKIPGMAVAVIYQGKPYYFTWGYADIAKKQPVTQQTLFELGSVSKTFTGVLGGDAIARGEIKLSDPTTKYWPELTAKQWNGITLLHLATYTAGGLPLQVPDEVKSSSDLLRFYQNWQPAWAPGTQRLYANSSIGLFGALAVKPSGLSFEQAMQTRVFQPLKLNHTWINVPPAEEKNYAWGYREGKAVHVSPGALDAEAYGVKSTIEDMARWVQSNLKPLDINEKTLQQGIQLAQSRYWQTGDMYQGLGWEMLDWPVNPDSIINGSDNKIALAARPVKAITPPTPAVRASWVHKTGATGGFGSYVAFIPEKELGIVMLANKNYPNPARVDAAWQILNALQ
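20 mM phosphate pH 7.0 + 0.01% (detergent screen) or 0.0001% Triton X-100; 5.3 nM AmpC reagent; cpd preinc 15 min RT; nitrocefin (800 uM stock) to start; A480 q20 s × 4 min; Activity was normalised to no-enzyme and no-compound control wells.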
AMA1-RON2 inh: disrupts binding of P. falciparum AMA1 to RON2; AlphaScreen AMA1-biotinylated RON2 peptide binding; Potency, µM (top dose mostly 58.2 µM), inactives show at the highest dose activity change, negative = inhibition, usual class: inhibitors; hit rate 0.2% among 360,000; AID 720542;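 also: 0% = vehicle wells and -100% = peptide control; nearly all actives have a fitted effect of over 45% in size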
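AMA1 (3D7) with his tag at 25 nM final met compounds first, then biotinylated RON2 peptide at 25 nM; detection used donor plus acceptor beads, 10 µg/mL apiece, read by AlphaScreen after 30 min at room temperature.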
Pf growth 48h: inhibits P. falciparum growth in the first generation, 48 h | P. falciparum luciferase growth in erythrocytes, 48 h | Potency, µM (top dose mostly 28.7 µM), without a hit: at the top dose activity change, negative = inhibition, hits mostly inhibitors | hit rate 5.9% among 310,000
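Cell-based growth assay: transgenic P. falciparum expressing firefly luciferase, cultured in red cells within RPMI 1640 containing 0.5% w/v Albumax, 24 mM bicarbonate and gentamycin. A drop in luciferase activity indicates inhibition.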
Pf growth 96h: P. falciparum growth inhibition at 96 hour, primary screen for plastid delayed-death inhibitors | P. falciparum luciferase reporter growth, 96 h | Potency, µM (top dose mostly 28.7 µM), without a hit: at the highest dose activity change, negative = inhibition, hits mostly inhibitors | hit rate 6.9% among 320,000 | AID 504834
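Parasite growth measured via integrated firefly luciferase reporter in P. falciparum. Infected erythrocytes at 2% hematocrit, 0.05% parasitemia final were treated 96 hours at 37 C under 5% CO2, and luminescence was read.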
AmpC detergent: blocks E. coli AmpC beta-lactamase in detergent assay; Potency, µM (titrated, usually from 114 µM), for inactives: at the highest dose activity change, negative = inhibition, most hits filed as inhibitors; AmpC hydrolysis of nitrocefin, absorbance 480 nm, 0.01% Triton; hit rate 0.041% among 370,000; P00811;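 also: 0% = no-compound wells and -100% = no-enzyme wells; nearly all actives have a fitted effect of over 25% in size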
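20 mM phosphate pH 7.0 + 0.01% (detergent screen) or 0.0001% Triton X-100; 5.3 nM AmpC reagent; cpd preinc 15 min RT; nitrocefin (800 uM stock) to start; A480 q20 s × 4 min; Activity was normalised to no-enzyme and no-compound control wells.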
* = called active by the depositor; [ ] = remark or other dose. Calls follow the shape of the dose curve; as a rule, active = well fitted curve in the direction sought with a large enough effect; inconclusive = small, poorly fitted or top-dose-only effect, or another doubt; inactive = no such curve, though single readings can be large; an effect the other way counts as inactive or inconclusive. Unless noted, % is scaled to controls: 0 for no effect and ±100 for the full control effect; potency is read from the fitted curve at half-maximal effect.

CC1(C)Cc2c(cnn2-c2ccccc2)C(NC(=O)CCCN2CCCCC2=O)C1 (stereo unspecified) was read as HCV inh -21.9%, AmpC no deterg 91.5%, AMA1-RON2 inh 14.1%, Pf growth 48h -8.3%, Pf growth 96h 6.57µM* and AmpC detergent -5.3%.
c1ccc(CCNc2ccnc3cc4ccccc4cc23)cc1 was read as HCV inh 6.31µM*, AmpC no deterg 17.8µM*, AMA1-RON2 inh -0.7%, Pf growth 48h 0.522µM*, Pf growth 96h 49.1% and AmpC detergent -4.6%.
CC1CCN(c2ccc(-c3nc(C(C)C)no3)cc2[N+](=O)[O-])CC1 was read as AmpC detergent -1.8%.
Screening Cc1ccc(-n2nc(CO)c(C(=O)NC(C)CCCc3ccccc3)n2)cc1C (stereo unspecified) returned AmpC detergent -5.5%.
`CC1OC(OC2C(O)CC(OC3C(O)CC(OC4CCC5(C)C(CCC6C5CCC5(C)C(C7=CC(=O)OC7)C(O)CC65O)C4)OC3C)OC2C)CC(O)C1O` (stereo unspecified) gave HCV inh inconclusive and AMA1-RON2 inh 2.4%.
For N/C(=N\OC(=O)c1ccc(=O)n(Cc2ccccc2)c1)c1ccccn1 the results were HCV inh 12.1%, AmpC no deterg -12.0%, AMA1-RON2 inh 51.1%, Pf growth 48h 13.1µM*, Pf growth 96h inconclusive and AmpC detergent 1.9%.
Screening CCn1c(=O)cc(SCC(=O)NCc2ccco2)c2ccccc21 returned HCV inh inconclusive, AmpC no deterg -1.5%, AMA1-RON2 inh -6.4%, Pf growth 48h 6.3%, Pf growth 96h inconclusive and AmpC detergent 1.6%.
`CC(=O)Oc1ccc(C(=O)Nc2cccc(C(=O)NC(C)(C)C)c2)cc1` gave HCV inh 12.6µM*, AmpC no deterg -22.5%, AMA1-RON2 inh 6.4%, Pf growth 48h -4.2%, Pf growth 96h 5.22µM* and AmpC detergent 13.8%.
For COc1ccccc1NS(=O)(=O)c1cc(NC(=O)c2cccc(S(=O)(=O)N(C)C)c2)ccc1N1CCOCC1 the results were HCV inh inconclusive, AmpC no deterg -8.9%, AMA1-RON2 inh -10.9%, Pf growth 48h 2.33µM*, Pf growth 96h 1.47µM* and AmpC detergent 6.2%.
`COc1ccc(C(=O)N=C2SC3CS(=O)(=O)CC3N2c2ccc(N(C)C)cc2)cc1OC` (stereo unspecified) gave HCV inh -25.1%, AmpC no deterg -4.9%, AMA1-RON2 inh 0.0%, Pf growth 48h -22.3%, Pf growth 96h 9.28µM* and AmpC detergent -10.2%.
`Cn1nc(C(=O)Nc2cccc(C(F)(F)F)c2)c2ccccc2c1=O` gave HCV inh 6.5%, AmpC no deterg 131.8%, AMA1-RON2 inh 8.1%, Pf growth 48h inconclusive, Pf growth 96h 38.7% and AmpC detergent 1.3%.
For Cc1cc(C)cc(NS(=O)(=O)c2ccc3c(c2)CCCN3C(=O)C2CCC2)c1 the results were AmpC detergent 1.6%.
`CC[C@]12c3[nH]c4ccccc4c3CCN1C(=O)C(CC(=O)NCCc1ccccn1)C[C@@H]2C(=O)N1CCN(C(=O)c2ccco2)CC1` (stereo partly specified) gave HCV inh 0.562µM*, AmpC no deterg 191.0% and AMA1-RON2 inh 82.3%.
For COc1cccc(NC(=O)c2sc3nc(C)c(C(=O)Nc4ccc(Cl)cc4)c(-c4ccc(Br)cc4)c3c2N)c1 the results were AmpC detergent -1.6%.
Screening NC1=NC(=O)/C(=C/c2cccs2)S1 returned HCV inh 9.2%, AmpC no deterg -8.8%, AMA1-RON2 inh 11.2%, Pf growth 48h -1.5%, Pf growth 96h inconclusive and AmpC detergent 12.0%.
